# Experimental data: PubChem BioAssay AID652054 (National Center for Advancing Translational Sciences (NCATS), 2013)
# About 9,100 (2.5%) of roughly 360,000 compounds were called active. Another 4% or so got no clear call; they are omitted. The full list was thinned out, with actives kept by preference. Values without a mark were called inactive. Rule as the data show it: active = max response below about -50%; inconclusive = no clear call, values can overlap the other calls; inactive = above that.
# Molecular target: D(3) dopamine receptor (Homo sapiens) (UniProt P35462)
# Sequence (P35462 whole entry, looked up): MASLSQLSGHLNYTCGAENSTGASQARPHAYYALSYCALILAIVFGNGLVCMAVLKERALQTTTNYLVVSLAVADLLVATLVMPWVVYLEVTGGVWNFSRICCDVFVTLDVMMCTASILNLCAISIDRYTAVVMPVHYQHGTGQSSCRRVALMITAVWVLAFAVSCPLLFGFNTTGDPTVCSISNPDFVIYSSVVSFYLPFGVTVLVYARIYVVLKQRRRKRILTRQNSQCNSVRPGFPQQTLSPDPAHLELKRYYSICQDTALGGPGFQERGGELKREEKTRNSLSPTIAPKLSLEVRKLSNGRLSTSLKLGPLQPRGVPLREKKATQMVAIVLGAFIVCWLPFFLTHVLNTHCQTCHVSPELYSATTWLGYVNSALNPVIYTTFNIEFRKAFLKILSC
# Assay: qHTS of D3 Dopamine Receptor Antagonist: qHTS
# Settings: D3R cells, DiscoveRx beta-arrestin luminescence, antagonist mode; stronger effect = lower value
# Summary of the method: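 Cells plated overnight at 1500 cells/well, then exposed to library compounds with dopamine controls for 90 minutes at 37 degrees C. DiscoveRx reagent added for 30–60 minutes at room temperature; luminescence read, quantitative HTS format.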
# % is scaled to controls: 0 for no effect and ±100 for the full control effect.
row,SMILES,"max response, negative = inhibition"
1,Cc1cc(C)c(OCCN2CC(C)OC(C)C2)c(Br)c1 (centres undefined),-21.2%
2,CC(C)(O)C#Cc1ccc(CNC[C@H]2O[C@@H](n3cnc4c(=O)[nH]c(N)nc43)[C@H](O)[C@@H]2O)s1,14.7%
3,Cc1ccc(S(=O)(=O)N2CC3C(=O)C[C@@H](c4ccccc4Cl)N(S(=O)(=O)c4ccc(C)cc4)C3CC2c2ccccc2)cc1 (some centres undefined),9.92%
4,Cc1cn([C@H]2C[C@H](O)[C@@H](CNC(=O)[C@H](N)Cc3cccnc3)O2)c(=O)[nH]c1=O,22.6%
5,COc1ccc(NC(=O)CN2C(=O)NC(C)(c3ccccc3)C2=O)cn1 (centres undefined),28.1%
6,Cc1ccc(S(=O)(=O)N2CCN(C)CC2)cc1,7.28%
7,COc1ccc(NC(=O)CCN2CCCC2)c(OC)c1,-50.5% (active)
8,CCNC(=S)Nc1ccc2c(c1)c(=O)n(C)n2Cc1ccc(Cl)cc1,8.41%
9,CC(=O)c1cccc(-c2cnc3c(NC=O)cc(-c4ccc(N5CCN(C)CC5)cc4)cn23)c1,13.5%
10,CN1CCN(CCCCOc2cccc3ccccc23)CC1,-59% (active)
11,O=C(CN1CCN(S(=O)(=O)c2ccc(Br)cc2)CC1)Nc1ccccc1C(=O)c1ccccc1,-71.6% (active)
12,CCOc1c2ccc(C(=O)NCc3ccc4c(c3)OCO4)cc2nn1C,21.7%
13,NC(CSC(c1ccccc1)(c1ccccc1)c1ccc(-c2ccccc2)cc1)C(=O)O (centres undefined),6.39%
14,O=C(OCc1ccccc1)N1CCC2CC1c1ccc(-c3ccc4c(c3)OCO4)cc12 (centres undefined),-78.9% (active)
15,O=C(CC1NCCNC1=O)Nc1cc(Cl)cc(Cl)c1 (centres undefined),20.6%
16,Cc1cc(-c2n[nH]c(=S)n2/N=C/C(Br)=C/c2ccccc2)n[nH]1,-70.4% (active)
17,O=C(NCCCN1CCCCCC1)C1CC(=O)N(C2CCCC2)C1 (centres undefined),10.5%
18,CCN1C(=O)[C@@H]2[C@@H]3CN(S(=O)(=O)c4ccccc4C)[C@@H](c4ccc(Cl)cc4)[C@@H]3C(=O)C[C@@H]2C1=O,-17.8%
19,O=C(Nc1ccc(Cl)cc1)C1Cc2c(-c3ccc4c(c3)OCO4)ccnc2O1 (centres undefined),-10.5%
20,O=C1NC(O)CCN1C1CC(O)C(CO)O1 (centres undefined),11%
21,CNCC(O)CN1CCN(c2ccccc2OC)CC1 (centres undefined),4.65%

row,SMILES,"max response, negative = inhibition"
1,O=C(NCc1ccco1)c1cccc(-c2ccc3nncn3c2)c1,-9.17%
2,COc1ccccc1CNc1nc(Nc2ccccc2Cl)c2sccc2n1,51.2%
3,Cc1ccc(NC(=O)CSc2sc3c(O)cc(=O)[nH]c3c2C#N)cc1C,12.7%
4,Cc1c(Cl)cccc1NC(=O)NCc1ccc(C)n1C,13.8%
5,CC1=C(C(=O)N2CCOCC2)CC(CC(=O)NCCN2CCOCC2)C(=O)N1CCC1=CCCCC1 (centres undefined),35.9%
6,CCCNC(=O)c1cc(C2CCCCN2C(=O)OC)on1 (centres undefined),0%
7,Cc1ccc(CN2CCN(c3ccccc3Cl)CC2)o1,-75.6% (active)
8,O=C(Cn1c(=O)sc2ccccc21)Nc1ccc2c(c1)OCCO2,7.52%
9,CCCC(c1nnnn1C(C)(C)C)N1CCN(Cc2ccccc2)CC1 (centres undefined),-5.41%
10,COc1ccc(NC2CCCN(C(=O)c3ccccc3-c3ncc[nH]3)C2)cc1 (centres undefined),-2.79%
11,COc1ccc(OCC(=O)Nc2ccc(N3CCC(C)CC3)cc2)cc1,-0.541%
12,O=C(Nc1ccc(F)cc1)c1ccc(S(=O)(=O)NCc2cccnc2)cc1,8.92%
13,COc1ccc(NC(=O)C2(C)Cc3c(-c4ccc(C(N)=O)cc4)ccnc3O2)cc1 (centres undefined),-3.64%
14,CC(=O)c1ccc(NC(=O)Nc2ccc([N+](=O)[O-])cc2C)cc1,-18.2%
15,O=C(C(c1ccccc1)c1ccccc1)N1CCN(CC(O)COc2ccccc2)CC1 (centres undefined),-23.3%
16,COc1cc(NC(=O)COc2ccccc2Cl)ccc1NC(=O)C(C)C,-74% (active)
17,COc1ccc(/C=C(\NC(=O)c2ccccc2)C(=O)NCCN2CCOCC2)cc1OC,-3.81%
18,COc1cccc(CNc2nc3cc(-c4csc5ccccc45)sc3c(=O)n2C)c1,6.45%
19,COC(=O)c1ccc2nc(-c3cccc(Br)c3)c(Cc3ccc(OC)cc3C)n2c1,-25.6%
20,CCCCN1C[C@H](c2ccc(Br)cc2)[C@@H](CC(=O)Nc2ccc(Br)cc2)C1=O,24.8%
21,CC1Cc2ccccc2N1S(=O)(=O)c1cccc(C(=O)NCC(c2ccco2)N2CCCC2)c1 (centres undefined),-17.2%

row,SMILES,"max response, negative = inhibition"
1,O=C(CCl)Nc1cccc(CP(=O)(c2ccccc2)c2ccccc2)c1,-12.5%
2,O=C(O)c1ccccc1-c1cccc2nncn12,0%
3,CC(=O)Nc1ccc(N2C(=O)C3C4C=CC(CC4)C3C2=O)cc1 (centres undefined),3.35%
4,CCCNC(=O)C1(C)CCCN(Cc2cccc(C(F)(F)F)c2)C1 (centres undefined),27.1%
5,CCOC(=O)c1ccc(-c2ccc(C(=O)Nc3cccnc3)o2)cc1,9.54%
6,CCN1CCN(C(=O)c2ccccc2N(C)S(=O)(=O)c2ccc(C)cc2)CC1,-77.3% (active)
7,FC(F)(F)c1nc(-c2ccccc2)ncc1-c1nnnn1-c1ccccc1,16.8%
8,CCn1c(=S)[nH]c2sc3c(c2c1=O)CCCCC3,-15.3%
9,COC(=O)Cc1c(O)ccn(Cc2cccc(C(F)(F)F)c2)c1=O,-71.6% (active)
10,O=c1c2c3c(sc2n(CCN2CCCC2)c(=O)n1Cc1ccccc1)CCCCC3,-21.9%
11,Cc1cc(C=O)c(C)n1-c1ccc(NC2CCCCC2)c([N+](=O)[O-])c1,-55.1% (active)
12,COc1cc(CNCCN(C)C)ccc1OCc1c(F)cccc1Cl,-51.3% (active)
13,COc1ccccc1-n1c(C)nc2cc(C(=O)NCc3ccc4c(c3)OCO4)ccc21,-53.5% (active)
14,CC(C)C(c1nnnn1Cc1ccccc1)N1CCC(C(N)=O)CC1 (centres undefined),14.4%
15,CC1(C(=O)NS(=O)(=O)c2cccc(F)c2)CCN1C(=O)c1cccc2ccccc12 (centres undefined),-11.4%
16,CC(Nc1nc(N2CCN(CCO)CC2)nc2ccccc12)c1ccccc1 (centres undefined),0%
17,CC[C@@H]1CC2=C(C(=O)OC(C)(C)O2)[C@@H](CC)O1,16.4%
18,CC1(C(=O)Nc2cccc3cccnc23)CCN1C(=O)CCC1CCCC1 (centres undefined),0%
19,NC(=NC(=O)c1ccccc1)N1CCOCC1,-52.7% (active)
20,CCOCC(=O)Nc1ncc(S(=O)(=O)c2ccc([N+](=O)[O-])cc2)s1,8.75%
21,CC(C)c1ccc(CC(=O)N2CCC2(C)C(=O)NS(=O)(=O)c2ccc(C(C)(C)C)cc2)cc1 (centres undefined),22.2%

row,SMILES,"max response, negative = inhibition"
1,Nc1nc2c(ncn2[C@@H]2O[C@H](CNS(=O)(=O)N3CCc4ccccc4C3)[C@@H](O)[C@H]2O)c(=O)[nH]1,4.77%
2,Cc1ccc(C(=O)N/C(=C/c2cccnc2)C(=O)O)cc1,0%
3,COc1cc(Cn2c3ccc(NC(=O)CC(C)c4ccccc4)cc3c(=O)n2C)ccc1F (centres undefined),0%
4,COc1cccc(C(NC(C)=O)c2nc(-c3cnc4ccccc4c3)cs2)c1 (centres undefined),11.3%
5,O=C(Cc1csc(Nc2nc(=S)[nH]c3ccccc23)n1)NCCCN1CCN(c2cccc(Cl)c2)CC1,-83.7% (active)
6,CC(=NNC(N)=O)C1CC2CCC1CC2 (centres undefined),16.7%
7,CCOC(=O)N1CCN(C(=O)C[C@@H]2C[C@@]3(C(=O)OC)CCCCC=C3N(CCC3=CCCCC3)C2=O)CC1,18.8%
8,COc1ccc(C(CNC(=O)c2cccc(S(=O)(=O)Nc3ccccc3Cl)c2)N2CCOCC2)cc1 (centres undefined),22.5%
9,O=C(NCc1cccnc1)c1cc(C2CCCN(C(=O)CCCc3ccccc3)C2)on1 (centres undefined),33.8%
10,CCN1C(=O)[C@H]2[C@@H](c3ccccc3)N[C@]3(CCCN(Cc4ccc(C)cc4)C3=O)[C@H]2C1=O,-7.93%
11,CCc1nnc(NC(=O)c2cc(S(=O)(=O)N3CCCCC3)ccc2C)s1,-2.53%
12,COc1ccc(/C(N)=N/OC(=O)Cc2ccccc2)cc1,-0.193%
13,CCOc1ccc(CCN2C(=O)C(=O)N([C@@H](CC(C)C)CN3CCC[C@H]3CN3C(=O)C(=O)NC[C@@H]3Cc3ccccc3)C[C@@H]2CC(C)C)cc1,2.39%
14,COC(=O)c1cc(S(=O)(=O)NC2CCN(Cc3ccccc3)CC2)cn1C,11.7%
15,O=[N+]([O-])c1ccccc1/C=C/CN1CCCC(CO)C1 (centres undefined),-76% (active)
16,CCC(C(=O)Nc1ccc2c(c1)OCCO2)c1ccccc1 (centres undefined),-13.2%
17,CCC(=O)c1ccc(N2CCN(C(=O)c3cc([N+](=O)[O-])ccc3F)CC2)c(F)c1,15%
18,CCN(C(=O)Nc1cccc2ccccc12)c1ccccc1,-20.4%
19,CCCCC(=O)N(C)c1c(CC)nc2c(OCc3ccc(Cl)cc3Cl)cccn12,-63.9% (active)
20,Cc1noc(C)c1-c1ccc(C(=O)NCc2ccncc2)c2occc12,-3.57%
21,Cc1ccc(C(=O)NC(C)C(c2cccs2)N2CCOCC2)cc1C (centres undefined),-24.7%
